18 compounds from the supplement of paper PMC13380429 can be followed below.

A number with no mark means an inactive call.

The subject of this test is Vero E6 infected with SARS-CoV-2. Description: inhibition of SARS-CoV-2 cytopathic effect; higher = more antiviral protection, active = above 15. As to conditions: 48 h.

As for `COc1cc(C(=O)N2CCOCC2)cc(OC)c1OC` [trimetozine], the “inhibition of SARS-CoV-2 cytopathic effect” value (“inhibition” below) (1 nM) is 0.84%; the “inhibition” value (8.33 nM) was 0.93%; the “inhibition” value (100 nM) was 1.16%; the “inhibition” value (833.33 nM) is 4.1%; the “inhibition” value (10000 nM) is 2.28%.

Take `CN[C@@H]1[C@H](O[C@H]2[C@H](O[C@H]3[C@H](O)[C@@H](O)[C@H](NC(=N)N)[C@@H](O)[C@@H]3NC(=N)N)O[C@@H](C)[C@]2(O)CO)O[C@@H](CO)[C@H](O)[C@H]1O` [dihydrostreptomycin]: the “inhibition” value is, setting by setting: (1 nM) 0.2%; (8.33 nM) -0.04%; (100 nM) -0.21%; (833.33 nM) 0.85%; (10000 nM) -0.41%.

With `C=C1CC[C@H](O)C/C1=C/C=C1\CCC[C@]2(C)[C@@H]([C@H](C)CCCC(C)C)CC[C@@H]12` [cholecalciferol], the “inhibition” value was -2.37% (1 nM); -2.07% (8.33 nM); -1.56% (100 nM); -2.03% (833.33 nM); 0.91% (10000 nM).

Take `NC(=O)c1cnccn1` [pyrazinamide]: the “inhibition” value (1 nM) is -9.22%; the “inhibition” value (8.33 nM) is -8.44%; the “inhibition” value (100 nM) is -5.67%; the “inhibition” value (833.33 nM) was -9.11%; the “inhibition” value (10000 nM) is -9.96%.

Consider `Cc1cc(C(C)(C)C)c(O)c(C)c1CC1=NCCN1` [oxymetazoline], for which the “inhibition” value is, setting by setting: (1 nM) 0.98%; (8.33 nM) 1.83%; (100 nM) 1.85%; (833.33 nM) 1.64%; (10000 nM) 0.31%.

As to `CN(C)CCOc1ccc(-c2nc(-c3ccncc3)c(-c3ccc4c(c3)CC/C4=N\O)[nH]2)cc1`, the “inhibition” value is -0.13% (1 nM); -0.36% (8.33 nM); 2.34% (100 nM); -0.51% (833.33 nM); 6.82% (10000 nM).

`O=C(O)CC/C=C\C[C@@H]1CO[C@H](c2ccccc2Cl)O[C@@H]1c1ccccc1O` (racemic): the “inhibition” value is 0.52% (1 nM); 1% (8.33 nM); -2.37% (100 nM); 0.59% (833.33 nM); -2.08% (10000 nM).

With `Nc1c(S(=O)(=O)O)cc(Nc2cccc3ccccc23)c2c1C(=O)c1ccccc1C2=O`, the “inhibition” value by setting is: (1 nM) -0.33%; (8.33 nM) -0.72%; (100 nM) -2.22%; (833.33 nM) -1.16%; (10000 nM) -4.63%.

For the compound `O=S1(=O)c2cccc3cccc(c23)N1CCCN1CCN(c2ccc(F)cc2)CC1` [fananserin], the “inhibition” value is, setting by setting: (1 nM) -2.57%; (8.33 nM) -1.46%; (100 nM) -1.21%; (833.33 nM) -2.34%; (10000 nM) -0.89%.

With `CC(=O)Nc1ccc(O)cc1` [paracetamol], the “inhibition” value runs as follows: (1 nM) -0.44%; (8.33 nM) 1.77%; (100 nM) -0.22%; (833.33 nM) 0.33%; (10000 nM) -2.2%.

Turning to `CC(C)(C)C[C@@H]1N[C@@H](C(=O)N[C@H]2CC[C@H](O)CC2)[C@H](c2cccc(Cl)c2F)[C@]12C(=O)Nc1cc(Cl)ccc12`, the “inhibition” value is, setting by setting: (1 nM) -4.12%; (8.33 nM) -2.43%; (100 nM) -7.89%; (833.33 nM) 2.65%; (10000 nM) 2.37%.

For `O=C(CNC(=O)c1cccc(C(F)(F)F)c1)N[C@@H]1CCN(Cc2ccc(Cl)cc2)C1` [teijin-compound-1], the “inhibition” value by setting is: (1 nM) -1.08%; (8.33 nM) -0.19%; (100 nM) 0.66%; (833.33 nM) -1.99%; (10000 nM) -4.88%.

On to `Cc1ccccc1C(=O)Nc1ccc(C(=O)N2CCCC(O)c3cc(Cl)ccc32)c(C)c1` (stereo not given) [tolvaptan], for which the “inhibition” value by setting is: (1 nM) 1.52%; (8.33 nM) 1.94%; (100 nM) 0.74%; (833.33 nM) -1.55%; (10000 nM) 1.54%.

In the case of `COc1cc(-n2cnc3cc(-c4ccc(Cl)cc4)sc3c2=O)ccc1OCCN1CCCC1`, the “inhibition” value (1 nM) was -1.24%; the “inhibition” value (8.33 nM) was 0.96%; the “inhibition” value (100 nM) is 0.81%; the “inhibition” value (833.33 nM) is -2.38%; the “inhibition” value (10000 nM) is 49.9% (active).

Regarding `Oc1nc(-c2ccc(C(F)(F)F)cc2)nc2c1CSCC2`, the “inhibition” value is, setting by setting: (1 nM) 4.88%; (8.33 nM) 2.98%; (100 nM) 3.97%; (833.33 nM) 2.58%; (10000 nM) 0.15%.

As for `O=P1(N(CCCl)CCCl)NCCCO1` (stereo not given) [cyclophosphamide], the “inhibition” value is -3.03% (1 nM); 0.27% (8.33 nM); -0.35% (100 nM); -1.65% (833.33 nM); 0.46% (10000 nM).

With `CN1CCN(c2nc(C3=C(c4c[nH]c5ccccc45)C(=O)NC3=O)c3ccccc3n2)CC1` [sotrastaurin], the “inhibition” value runs as follows: (1 nM) 0.12%; (8.33 nM) 1.74%; (100 nM) -0.57%; (833.33 nM) -1.82%; (10000 nM) 4.89%.

Take `O=S(=O)(O)c1ccc2[nH]c(-c3ccccc3)nc2c1` [phenylbenzimidazole-sulfonic-acid]: the “inhibition” value is, setting by setting: (1 nM) -0.84%; (8.33 nM) 2.98%; (100 nM) 1.91%; (833.33 nM) 4.9%; (10000 nM) -7.89%.
